# Results published in PubChem BioAssay (Tox21).
# Results filed as inconclusive are left out. Values without a mark were called inactive. The call rests on the fitted dose curve; in most records, active means well fitted activation curve with a large enough effect in the repeat runs; inconclusive means weak or mixed curves; inactive means flat fitted curve, though single readings scatter.
# Test: A CellTox Green Cytotoxicity Assay to monitor cytotoxicity in HepG2 cells - 8 hour (AID 1224890); further: nearly all actives have a fitted effect of over 45% in size
# Conditions: CellTox Green fluorescence; series mostly up to 76.8 µM; cytotoxicity increase: at the top concentration
# In short: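 Read-out is fluorescence of a cyanine dye excluded from live cells that stains DNA of dead HepG2 cells, with signal proportional to cytotoxicity. Plates were read at 0, 8, 16, 24, 32 and 40 h after compound addition.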
# On the % scale 0 is the no-effect control and ±100 the full control effect.
row,SMILES,cytotoxicity increase
1,COC(=O)CC(C(C)=O)C(=O)OC (stereo not drawn),-9.54%
2,CC(C)(O)CCc1ccccc1,5.46%
3,C=C(C)c1ccccc1,-11.9%
4,Cc1cccc2sc(N)nc12,-6.75%
5,Nc1cccc2c(N)cccc12,-7.1%
6,CC(=O)Oc1cccc(O)c1,0.476% [at 35.3 µM]
7,CCCOC(=O)c1c(Cl)c(Cl)c(Cl)c(Cl)c1C(=O)OCCC,10.6%
8,CCc1ccc(C)cc1,-2.8%
9,COC(OC)OC,-8.15%
10,CCCCCCCCCCCCCOS(=O)(=O)O,11.6%
11,Nc1ccc(F)cc1,-19.4%
12,CCCCCCCCCCCCCCCCCC(=O)OCC(CC)CCCC (stereo not drawn),-1.98%
13,CC(=O)OCCC(C)CC(C)(C)C (stereo not drawn),-5.45%
14,CCCCCc1ccco1,4.35% [at 35.3 µM]
15,CC(C)(O)c1coc(S(=O)(=O)NC(=O)Nc2c3c(cc4c2CCC4)CCC3)c1,-6.27%
16,Cc1ccc(N(CC2=NCCN2)c2cccc(O)c2)cc1,-1.34% [at 35.3 µM]
17,CC(=O)C(C)=O,-3.17%
18,CC(C)N(C)C,6.46%
19,CCC(=O)OCc1ccc(OC)cc1,-4.89%
20,C[C@@H]1[C@H](O)[C@@H](C)/C=C/C=C\C=C\C=C\C=C\C=C\C=C\[C@H](O[C@@H]2O[C@H](C)[C@@H](O)[C@H](N)[C@@H]2O)C[C@@H]2O[C@](O)(C[C@@H](O)C[C@@H](O)[C@H](O)CC[C@@H](O)C[C@@H](O)CC(=O)O[C@H]1C)C[C@H](O)[C@H]2C(=O)O (stereo in doubt),1.52%
21,O=C(NC(Cc1cc(=O)[nH]c2ccccc12)C(=O)O)c1ccc(Cl)cc1 (stereo not drawn),0.547% [at 35.3 µM]
22,O=C(O)c1ccc(O)cc1O,2.56%
23,CN1C(CSCC(F)(F)F)Nc2cc(Cl)c(S(N)(=O)=O)cc2S1(=O)=O (stereo not drawn),-8.2% [at 35.3 µM]
